{
  "source": "PubChem BioAssay (EPA / NIEHS)",
  "note": "Inconclusive results are not listed. The source holds several records for some structures; these can differ, active in one and inactive in another. Calls of active or inactive are those of the source. The calls were made as follows: active = hit-call score of the fitted dose curve at least 0.9, where 1 is the maximum; inconclusive = response in the unintended direction; inactive = score below 0.9.",
  "data": [
    {"biological_target": "Retinoic acid receptor RXR-alpha (Homo sapiens) (UniProt P19793)", "sequence (P19793 whole entry, looked up)": "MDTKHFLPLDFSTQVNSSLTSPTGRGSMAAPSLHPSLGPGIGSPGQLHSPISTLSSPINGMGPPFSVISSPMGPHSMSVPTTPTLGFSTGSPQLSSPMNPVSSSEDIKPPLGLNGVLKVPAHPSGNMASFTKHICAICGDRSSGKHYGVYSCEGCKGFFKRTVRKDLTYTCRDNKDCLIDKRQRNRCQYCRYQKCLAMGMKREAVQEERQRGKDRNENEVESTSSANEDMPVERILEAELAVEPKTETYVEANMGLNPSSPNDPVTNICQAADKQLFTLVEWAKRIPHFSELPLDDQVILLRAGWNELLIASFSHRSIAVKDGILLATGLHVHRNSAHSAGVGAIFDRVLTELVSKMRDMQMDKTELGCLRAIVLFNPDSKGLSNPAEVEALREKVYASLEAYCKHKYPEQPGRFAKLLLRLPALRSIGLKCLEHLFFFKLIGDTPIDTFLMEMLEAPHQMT", "assay": "OT_NURR1_NURR1RXRa_1440: Odyssey Thera (OT) 24-hour HEK293T Protein Complementation Assay for Nurr1/retinoid X receptor (RXR) (AID 2283386)", "protocol": "OT_NURR1_NURR1RXRa_1440 is a cell-based assay that uses HEK293T, a human kidney cell line, with measurements taken at 24 hours after chemical dosing in a 384-well plate.OT_NURR1_NURR1RXRa_1440 is one of one assay component(s) measured or calculated from the OT_NURR1_NURR1RXRa_1440 assay. It is designed to make measurements of protein fragment complementation, a form of binding reporter, as detected with fluorescence intensity signals by Protein-fragment Complementation technology.Data from the assay component OT_NURR1_NURR1RXRa_1440 was analyzed into 1 assay endpoint. This assay endpoint, OT_NURR1_NURR1RXRa_1440, was analyzed in the positive analysis fitting direction relative to DMSO as the negative control and baseline of activity. Using a type of binding reporter, measures of receptor for gain-of-signal activity can be used to understand the binding at the pathway-level as they relate to the gene RXRA. Furthermore, this assay endpoint can be referred to as a primary readout, because the performed assay has only produced 1 assay endpoint. To generalize the intended target to other relatable targets, this assay endpoint is annotated to the nuclear receptor intended target family, where the subfamily is non-steroidal.\nProtein-fragment complementation assay, or PCA, is a method for the identification and quantification of protein-protein interactions. In the PCA, the proteins of interest (\"bait\" and \"prey\") are each covalently linked to fragments of a third protein (e.g. DHFR, which acts as a \"reporter\"). Interaction between the bait and the prey proteins brings the fragments of the reporter protein in close proximity to allow them to form a functional reporter protein whose activity can be measured.", "values": [
      {"smiles": "CC(C)(c1cc(Br)c(O)c(Br)c1)c1cc(Br)c(O)c(Br)c1", "AC50": "47.8 µM (active)", "outcome": "inactive"},
      {"smiles": "C[C@]12CC[C@@H]3c4ccc(O)cc4CC[C@H]3[C@@H]1CCC2=O", "outcome": "inactive", "AC50": "32.1 µM (active)"},
      {"smiles": "CCCCCCCC[Si](OCC)(OCC)OCC", "outcome": "inactive"},
      {"smiles": "Oc1ccccc1", "outcome": "inactive"},
      {"smiles": "O=C(Nc1ccc(Cl)cc1)Nc1ccc(Cl)c(Cl)c1", "outcome": "inactive"},
      {"smiles": "O=C=NCCCCCCN=C=O", "outcome": "inactive"},
      {"smiles": "O=C(O)c1ccccc1-n1cc(C(=O)O)c(=O)c2cc(Nc3c(F)cc(F)cc3Cl)c(Cl)cc21", "outcome": "inactive"},
      {"smiles": "O=C1CCC(C2CCCCC2)CC1", "outcome": "inactive"},
      {"smiles": "Cc1occc1C(=O)Nc1ccc(C(=O)N2CCC(F)(F)/C(=C\\C(=O)N3CCC(N4CCCCC4)CC3)c3ccccc32)cc1", "AC50": "28.3 µM (active)"},
      {"smiles": "Cc1ncc(CO)c(CO)c1O", "outcome": "inactive"},
      {"smiles": "Clc1cc(Cl)c2c(c1)N=C1CCCCCN1C2", "outcome": "inactive"},
      {"smiles": "CCN(Cc1cccc(S(=O)(=O)O)c1)c1ccc(C(=C2C=CC(=[N+](CC)Cc3cccc(S(=O)(=O)O)c3)C=C2)c2ccccc2S(=O)(=O)[O-])cc1", "outcome": "inactive", "AC50": "46.6 µM (active)"},
      {"smiles": "CC1(C)NC(=O)N(c2ccc([N+](=O)[O-])c(C(F)(F)F)c2)C1=O", "outcome": "inactive"},
      {"smiles": "CN1C(=O)N(c2ccccc2Br)Cc2cnc(Nc3ccc4c(c3)OCC(CO)O4)nc21", "note": "(stereo not given)", "outcome": "inactive"},
      {"smiles": "CC(C)(C)c1csc(-c2cc3cc(OCc4ccccc4CC(=O)O)ccc3o2)n1", "AC50": "29.1 µM (active)"},
      {"smiles": "Cc1cc(F)ccc1-c1cc(N2CC[C@@H](O)[C@H]2CO)ncc1N(C)C(=O)C(C)(C)c1cc(C(F)(F)F)cc(C(F)(F)F)c1", "AC50": "9.74 µM (active)"},
      {"smiles": "Oc1ccc2ccccc2c1", "outcome": "inactive"},
      {"smiles": "Cc1ccc(C(C)C)cc1", "outcome": "inactive"},
      {"smiles": "COc1cc(C(=O)NC2CCN(C)CC2)ccc1Nc1ncc2c(n1)N(C1CCCC1)CC(F)(F)C(=O)N2C", "AC50": "11 µM (active)"},
      {"smiles": "c1ccc2n[nH]nc2c1", "outcome": "inactive"},
      {"smiles": "CCCCCCCCCC(=O)O", "outcome": "inactive"},
      {"smiles": "O=c1c(-c2ccc(O)cc2)coc2cc(O)cc(O)c12", "outcome": "inactive"},
      {"smiles": "O=CCCCC=O", "outcome": "inactive"},
      {"smiles": "CCCCCCCCN(C)CCCCCCCC", "outcome": "inactive"},
      {"smiles": "O=c1ccc2ccccc2o1", "outcome": "inactive"},
      {"smiles": "C[C@]12CC[C@@H]3c4ccc(O)cc4CC[C@H]3[C@@H]1CC[C@H]2O", "outcome": "inactive"},
      {"smiles": "CCCOC(=O)c1cc(O)c(O)c(O)c1", "outcome": "inactive"},
      {"smiles": "Cc1cn([C@H]2C[C@H](N=[N+]=[N-])[C@@H](CO)O2)c(=O)[nH]c1=O", "outcome": "inactive"},
      {"smiles": "COCC(C)OCC(C)OCC(C)O", "note": "(stereo not given)", "outcome": "inactive"},
      {"smiles": "CC/C(=C(/CC)c1ccc(O)cc1)c1ccc(O)cc1", "outcome": "inactive"},
      {"smiles": "CC[C@H](NC(=O)c1cc(F)ccc1NS(=O)(=O)c1cccc2cccnc12)c1ccccc1", "outcome": "inactive"},
      {"smiles": "CCCC(=O)OCCC(C)C", "outcome": "inactive"},
      {"smiles": "CCN(CC)C(=O)c1cc(S(=O)(=O)Cc2ccccc2)c(N2CCC(c3ccccc3)CC2)cc1N(CC)CCN(C)C", "AC50": "4.48 µM (active)"},
      {"smiles": "CO[C@H]1/C=C/O[C@@]2(C)Oc3c(C)c(O)c4c(O)c(c(/C=N/N5CCN(C)CC5)c(O)c4c3C2=O)NC(=O)/C(C)=C\\C=C\\[C@H](C)[C@H](O)[C@@H](C)[C@@H](O)[C@@H](C)[C@H](OC(C)=O)[C@@H]1C", "outcome": "inactive"},
      {"smiles": "CCCCCCCCCCCO", "outcome": "inactive"},
      {"smiles": "Cc1cc2c(cc1C(F)(F)F)N(C(=O)Nc1ccc(Oc3cccnc3C)nc1)CC2", "outcome": "inactive"},
      {"smiles": "OC12N=C(c3ccccc3)SC1Cc1cc(Cl)ccc12", "note": "(stereo not given)", "AC50": "30 µM (active)"}
    ]}
  ]
}
